Measured values reported in ChEMBL document CHEMBL1157539, “Thousands of chemical starting points for antimalarial lead identification” (Nature, 2010).

What was measured:
Assay type in all cases: functional
Plasmodium falciparum [1] = experiment: GSK_TCMDC: Inhibition of Plasmodium falciparum 3D7 in whole red blood cells, using parasite LDH activity as an index of growth. Test compounds present at 2uM
Plasmodium falciparum [2] = experiment: GSK_TCMDC: Inhibition of Plasmodium falciparum Dd2 in whole red blood cells, using parasite LDH activity as an index of growth. Test compounds present at 2uM
HepG2 = experiment: GSK_TCMDC: Percent inhibition of human HepG2 cell line. Test compounds present at 10uM.

SMILES	Inhibition (Plasmodium falciparum [1]) [%]	Inhibition (Plasmodium falciparum [2]) [%]	Inhibition (HepG2) [%]
Cc1cc(-c2ccc(CNCc3ccsc3)cc2)ccc1S(=O)(=O)NCCN1CCCC1.O=C(O)C(F)(F)F	99	49	57
N#Cc1ccc(N(CCOc2ccc(Cl)c(Cl)c2)Cc2ccccc2C(F)(F)F)cc1C(F)(F)F	90	57	13
COc1cc2nc(Nc3ccc4c(cnn4Cc4ccccc4)c3)nc(Nc3ccc4c(cnn4Cc4ccccc4)c3)c2cc1OC	99	100	4
COc1ccc(CNC2CCN(C)CC2)cc1-c1ccc(S(=O)(=O)NCc2ccccc2)c(C)c1.O=C(O)C(F)(F)F	100	98	81
Cl.c1ccc(Oc2ccc(Nc3ccnc(Nc4ccc(OCCN5CCCCC5)cc4)n3)cc2)cc1	97	66	23
COc1cc(NC(=O)CCCCCCCCN2CCN(C)CC2)c2ncccc2c1	82	36	8
CC1CN(Cc2ccccc2)CCN1c1ccc(NC(=O)c2ccc(F)cc2)cc1.O=C(O)C(F)(F)F (stereo not given)	87	89	0
CC(C)C[C@H](NC(=O)c1ccc(F)cc1)C(=O)N[C@H](/C=N/NC(=O)c1ccccc1)CCc1ccccc1	92	61	1
C=C(C)Cn1cc(C2CCN(CCCCNC(=O)c3sc(-c4ccc(Cl)cc4Cl)nc3CO)CC2)c2ccccc21	82	19	22
Cl.N=c1n(Cc2ccccc2)c2ccccc2n1CC(O)c1ccc(Cl)cc1 (stereo not given)	96	75	26
